MITF primary: blocks human microphthalmia-associated transcription factor; O75030; AlphaScreen MITF homodimerization, bead proximity signal; inhibition, % at 2.6 µM; actives 0.91% (n = 650,000); AID 1259374; in the data active = inhibition above about 50%;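 note: 0% = vehicle wells with protein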
FBW7 activator: human FBW7 E3 ligase activation, primary screen | normalized activity (activation), % at 26.1 µM | Q969H0 | AlphaScreen FBW7–phospho-cyclin E peptide binding, activator screen | actives 0.13% (n = 650,000) | AID 1259310; in the data active = normalized activity above about 1.9%;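 note: purified mutant Fbw7 with reduced substrate affinity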
Target sequence (Q969H0 whole entry, looked up): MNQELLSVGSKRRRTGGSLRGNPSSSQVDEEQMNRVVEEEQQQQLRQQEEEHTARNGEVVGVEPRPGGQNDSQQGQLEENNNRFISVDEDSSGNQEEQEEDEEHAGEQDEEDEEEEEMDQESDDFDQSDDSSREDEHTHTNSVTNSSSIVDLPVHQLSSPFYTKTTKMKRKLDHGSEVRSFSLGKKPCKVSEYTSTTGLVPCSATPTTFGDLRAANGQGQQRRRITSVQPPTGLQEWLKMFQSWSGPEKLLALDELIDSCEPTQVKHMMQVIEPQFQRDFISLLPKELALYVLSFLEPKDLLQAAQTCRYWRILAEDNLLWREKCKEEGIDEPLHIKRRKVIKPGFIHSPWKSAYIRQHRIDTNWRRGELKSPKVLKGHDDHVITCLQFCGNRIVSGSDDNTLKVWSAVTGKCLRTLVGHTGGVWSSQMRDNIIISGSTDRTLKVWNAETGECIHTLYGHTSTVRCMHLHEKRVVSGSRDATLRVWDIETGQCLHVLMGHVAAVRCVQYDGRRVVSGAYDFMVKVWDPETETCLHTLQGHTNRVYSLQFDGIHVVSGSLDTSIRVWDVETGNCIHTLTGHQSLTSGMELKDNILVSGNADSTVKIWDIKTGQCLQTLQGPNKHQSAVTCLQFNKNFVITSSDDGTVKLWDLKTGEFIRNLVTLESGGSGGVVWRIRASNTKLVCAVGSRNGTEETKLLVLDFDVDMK
TEAD-YAP inh: TEAD-YAP interaction inhibition; AID 1259422; actives 1.4% (n = 640,000); inhibition, % at 9.12 µM; HEK-TIYL cells, TEAD-Gal4/YAP UAS-luciferase luminescence; in the data active = inhibition above about 32%;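 note: 0% = median of test compound wells and 100% = reference inhibitor wells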
GPR151 ag: activators of human GPR151. PathHunter beta-arrestin GPR151 cells, luminescence. activation, % at 11.2 µM. actives 1% (n = 650,000). AID 1508602; in the data active = activation above about 4.9%;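 note: 0% = median of compound wells and 100% = cells with positive control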
* = called active by the depositor; . = not tested or not shown. Sampled rows, rich in hits. Any-hit rate of the full collection: about 3.5%.

SMILES | MITF primary | FBW7 activator | TEAD-YAP inh | GPR151 ag
O=C(c1ccc(S(=O)(=O)c2ccccc2Cl)c([N+](=O)[O-])c1)N1CCN(Cc2ccccc2)CC1 | 8 | 0 | 33* | 2
Cc1nn2c(N)c(-c3ccccc3)cnc2c1-c1ccc(Cl)cc1 | -4 | 0 | 33* | 1
CCc1ccc(-n2nnnc2SCC(=O)NC2CCCC2)cc1 | 12 | 0 | 1 | -1
Cc1ccc(S(=O)(=O)Nc2ccccc2C(=O)Nc2nc3c(C)cccc3s2)cc1 | -18 | 0 | 46* | 0
Nc1c(-c2ccccc2)cnc2c(-c3ccc(Cl)cc3)cnn12 | 6 | 1 | -22 | -2
CCn1cc(CN2CCCC(CNC(=O)c3cccc4ccccc34)C2)cn1 (centres undefined) | -11 | 0 | -6 | -1
CC(=O)c1ccc(NC(=O)Nc2ccc(NS(=O)(=O)c3ccc(C)cc3)cc2)cc1 | 15 | 0 | 13 | 0
CCCC(=O)NC(c1ccc(SC)cc1)c1ccc2cccnc2c1O (centres undefined) | 15 | -1 | 82* | -1
CC1(C)CC(N2CCOCC2)=CC(=[N+]2CCOCC2)C1 | -9 | 0 | 4 | 0
COc1ccc(-c2cccc(C(=O)NCCCN3CCCC3=O)c2)cc1 | -10 | 0 | -10 | 2
Oc1ccc(-c2nc(-c3ccc(Br)cc3)no2)cc1 | 2 | 0 | 50* | -8
COc1cc(N2CCOCC2)ccc1Nc1ncc(Cl)c(Nc2ccccc2C(=O)NC2CC2)n1 | 2 | 0 | 12 | 0
Cc1cc(Cl)ccc1OCC(=O)Nc1nccs1 | 8 | 0 | 65* | -6
Brc1ccc(-c2c[n+]3c(n2-c2ccccc2)SCC3)cc1 | -11 | 0 | 3 | -1
CCCCC(=O)NC(c1ccc(Cl)cc1Cl)c1ccc2cccnc2c1O (centres undefined) | 17 | -1 | 46* | 1
c1coc(-c2nnc(-c3cc4c(s3)CCCC4)o2)c1 | -6 | 0 | 54* | -8
COc1ccccc1NC(=O)Cn1c(C)cc(=O)c2cccc(OC)c21 | -10 | 0 | 37* | 0
CCOc1ccccc1/C=N\NC(=O)c1nnn(-c2nonc2N)c1CN1CCOCC1 | -5 | 0 | -2 | 1
C/C(=N/NC(=O)c1n[nH]c2c1CCC2)c1cccc(O)c1 | -1 | 0 | 40* | 1
COc1ccc(N2CCN(C/C=C/c3ccccc3[N+](=O)[O-])CC2)cc1 | 15 | 0 | 3 | 0
CC1=C(C(=O)Nc2ccc(C)cn2)C(c2ccsc2)C2=C(CC(C)(C)CC2=O)N1 (centres undefined) | -17 | 0 | 55* | 0
COc1ccc(CNC(=O)N2CCN(Cc3nc(-c4ccco4)cs3)CC2)cc1OC | 0 | 0 | 54* | 2
O=C(Cc1ccccc1)Nc1ccc(N2CCOCC2)cc1N1CCOCC1 | 8 | 0 | 4 | 1
Cc1nc2sc(-c3ccccc3)cc2c2nnc(-c3ccccc3)n12 | 1 | 0 | 91* | 0
O=C(N/N=C/C1CC2CCC1C2)c1cccc2ccccc12 (centres undefined) | -7 | 0 | 37* | 0
SMILES | MITF primary | FBW7 activator | TEAD-YAP inh | GPR151 ag
O=C(Nc1cccc(C(=O)NC2CC2)c1)C(=O)Nc1ccc2c(c1)OCCO2 | 6 | 0 | 66* | 1
O=c1cc(-c2cc(O)c(O)c([C@@H]3O[C@H](CO)[C@@H](O)[C@H](O)[C@H]3O)c2)oc2cc(O[C@@H]3O[C@H](CO)[C@@H](O)[C@H](O)[C@H]3O)cc(O)c12 | -16 | 0 | 16 | 0
COc1ccc(-c2nsc3c(N4CCCC4)ncnc23)cc1 | -16 | 0 | 65* | 1
CCN(Cc1ccccc1)S(=O)(=O)c1cc(C(=O)Nc2ccc(Oc3ccccc3)cc2)ccc1F | 2 | 0 | 66* | 1
Nc1c(-c2ccccc2)cnc2c(-c3ccccc3)cnn12 | -4 | 0 | 41* | 0
Cc1ccc(S(=O)(=O)Nc2ccc3nc(-c4cc(C)ccc4C)[nH]c3c2)cc1 | -5 | 0 | 0 | 1
COc1cc(SC)ccc1C(=O)Nc1nccs1 | 15 | 0 | 46* | -1
O=C(Cc1c(F)cccc1Cl)N1CCC(c2ccncc2)CC1 | 15 | 0 | 42* | 0
O=S1(=O)C=C(N2CCCCC2)CC1 | -7 | 0 | 19 | 0
O=C(Nc1ccccc1-c1nc2ccccc2[nH]1)C1COc2ccccc2O1 (centres undefined) | -5 | 0 | -3 | 0
COC(=O)c1cc(Nc2ccc3c(c2)OCO3)c2cc(C)ccc2n1 | -11 | 0 | 13 | 0
Cn1cc(S(=O)(=O)N2CCc3ccccc32)cc1C(=O)NC(C)(C)C | -11 | 0 | 37* | 1
COc1cc2c(cc1O)CCC1C2CC[C@@]2(C)C1CC[C@@H]2O (some centres undefined) | 12 | 0 | . | 0
CCc1c(Cc2[nH]c(C)c(C(C)=O)c2C)[nH]c(C(=O)O)c1C | -146 | 15* | 8 | -2
Cc1ccsc1C(=O)Nc1nc2ccc(S(C)(=O)=O)cc2s1 | 3 | 0 | 62* | -12
CCCOc1ccc(C2Oc3ccccc3C3CC(c4ccc(OC)cc4)=NN32)cc1 (centres undefined) | -2 | 0 | -62 | 1
COc1cc(-c2ccc(N=Nc3ccc4c(S(=O)(=O)O)cc(S(=O)(=O)O)c(N)c4c3O)c(OC)c2)ccc1N=Nc1ccc2c(S(=O)(=O)O)cc(S(=O)(=O)O)c(N)c2c1O | 77* | 0 | . | -2
CC1=NN(c2cccc(C(=O)O)c2)C(=O)/C1=C\c1ccc(-c2ccc(Cl)c(C(=O)O)c2)o1 | 74* | -1 | 9 | 3
COCCn1c(O)c(C=NCC(OC)OC)c(=O)[nH]c1=S | 1 | 0 | 1 | -2
CC(C)OC(=O)c1c(-c2ccc(Br)cc2)csc1NC(=O)/C=C/C(=O)O | 2 | 0 | 36* | 2
CCOc1cc([N+](=O)[O-])c2[nH]c(C(=O)O)c(C)c2c1 | -9 | 0 | 45* | -1
COc1ccccc1/C=C/C(=O)c1c(C)cc(C)[nH]c1=O | -2 | 0 | 37* | -1
CCc1nnc(SCC(=O)N2c3ccccc3Sc3ccccc32)n1N | 6 | 0 | 7 | 2
CCN1CCN(CCC(=O)Nc2ccccc2)CC1 | 24 | 2 | 8 | -2
Cc1nc2ccc(C(=O)NC3CCCCCC3)cc2nc1C | -16 | 0 | 50* | -7
SMILES | MITF primary | FBW7 activator | TEAD-YAP inh | GPR151 ag
CC1CCC2=NN(C(=O)c3cccc(Br)c3)C(O)(C(F)(F)F)C2C1 (centres undefined) | 10 | 0 | -2 | -1
COc1ccc(C(=O)N2CCN(Cc3cccc(F)c3)CC2)cc1 | 46 | 0 | -11 | -1
CCC/C(=N/NC(=O)c1cccnc1)c1ccc(OC)cc1 | -8 | 0 | -13 | 0
COc1ccc(C(=O)Nc2sc3c(c2C#N)CCC3)cc1 | 0 | 0 | 37* | 0
Cc1cc(=O)[nH]c(SCc2cccc(Oc3ccccc3)c2)n1 | -7 | 0 | -2 | 0
COc1ccc(NC(=O)c2ccc(NC(=O)CSc3nnc(N)s3)cc2)cc1 | -7 | 8.2* | -4 | -1
COc1ccc(CNC(=O)C/C(C)=N/NC(=O)c2cccc(F)c2)cc1 | 19 | 1 | -52 | -2

Screens from PubChem.
